High-throughput results as filed in PubChem BioAssay.
A selection follows.
aSyn 5UTR act – Activators via SNCA 5'UTR binding, MLPCN. actives 7.1% (n = 300,000). alpha-synuclein 5'UTR reporter, activators screen. activity score, % (tested at 7.5 µM), hits read low; in the data active means activity score below about -60%
Active calls of the source: *.

`C=CCc1ccc(OCCn2cccc2C=O)c(OC)c1` gave aSyn 5UTR act -139.7*.
`O=[N+]([O-])c1ccc(-[n+]2ccc3ccccc3c2)c([N+](=O)[O-])c1` gave aSyn 5UTR act -105.1*.
`O=C(Nc1ccc(F)cc1)Nc1ccc(Cl)cn1` gave aSyn 5UTR act -121.2*.
For O=C(O)/C=C/C(=O)Nc1ccc2c(c1)C(=O)c1ccccc1C2=O the results were aSyn 5UTR act -64.8*.
Screening S=C1NC(c2ccccc2)=NCN1c1ccccc1 returned aSyn 5UTR act -66.0*.
Cc1ccc(NC(=O)c2ccccc2NC(=O)c2cccs2)cc1 was read as aSyn 5UTR act -80.1*.
`COc1cccc2cc(-c3ccnc(N)n3)oc12` gave aSyn 5UTR act -80.1*.
For Cc1ccn2c(c1)nc(=S)n2C(=O)c1ccco1 the results were aSyn 5UTR act -201.9*.
`CCNC(=O)CCCOc1ccc(Cl)cc1Cl` gave aSyn 5UTR act -82.5*.
For Cn1c(SCc2ccccc2)nnc1-c1ccc2c(c1)OCO2 the results were aSyn 5UTR act -191.8*.
Screening CCCC(=O)Nc1nc(-c2ccc(OC)cc2)cs1 returned aSyn 5UTR act -123.2*.
CC(=O)Nc1ccc(SCc2ncc(-c3ccccc3)o2)cc1 was read as aSyn 5UTR act -130.5*.
Screening CCCCN1CC(O)=C(c2nc3ccccc3[nH]2)C1=N returned aSyn 5UTR act -106.8*.
For Oc1ccc(-c2csc(Nc3ncccn3)n2)cc1 the results were aSyn 5UTR act -153.7*.
For COc1cc(/C=C2\SC(N)=NC2=O)cc(OC)c1 the results were aSyn 5UTR act -63.9*.
Cc1ccc2nc(-c3ccc(N4C(=N)SC5CS(=O)(=O)CC54)cc3)sc2c1 (stereo not drawn) was read as aSyn 5UTR act -101.2*.
CCOc1ccc2oc(C(=O)NC(C)(C)CC)c(C)c2c1 was read as aSyn 5UTR act -117.5*.
For COc1ccccc1N1CCN(/N=C\c2ccccc2)CC1 the results were aSyn 5UTR act -102.7*.
O=S(=O)(c1cccs1)N1CCCc2cccc(O)c21 was read as aSyn 5UTR act -82.4*.
CCc1nnc(NC(=O)C2Cc3ccccc3CN2S(=O)(=O)c2ccc(C)cc2)s1 (stereo not drawn) was read as aSyn 5UTR act -81.2*.
O=C(N/N=C/c1ccccc1F)c1csc2c1CCCC2 was read as aSyn 5UTR act -235.2*.
For O=C(N/N=C/c1cccs1)c1n[nH]c2c1CCCC2 the results were aSyn 5UTR act 81.8.
`Cc1ccc(-c2nc(-c3ccccc3)no2)c(Cl)c1` gave aSyn 5UTR act 95.5.
For Cc1ccc(Nc2nc(-c3cccnc3)cs2)cc1Cl the results were aSyn 5UTR act -174.9*.
`c1cc2c(cc1C1=NNC(=NC3CC3)SC1)OCCO2` gave aSyn 5UTR act 111.0.
Screening COc1ccc(Cn2c(C3CC3)nc3ccc(NC(=O)c4cccnc4)cc3c2=O)cc1 returned aSyn 5UTR act -176.2*.
`Cn1c2ccccc2c(=O)c2cc(C#Cc3ccsc3)ccc21` gave aSyn 5UTR act -187.3*.
Fc1ccc(-c2cnc(-c3cccs3)o2)cc1 was read as aSyn 5UTR act -148.1*.
Screening Cc1ccc(OCc2ccc(Br)cc2)c([N+](=O)[O-])n1 returned aSyn 5UTR act -141.1*.
Screening COc1ccc(NC(=O)Nc2ccc(N(C)C)cc2)cc1 returned aSyn 5UTR act -124.4*.
`COCCOC(=O)c1[nH]c2c(c1C)C(=O)C(C(=O)OC)C(C)C2` (stereo not drawn) gave aSyn 5UTR act -87.7*.
`CCNC(=O)O/N=C(\C)c1sc(-c2ccccc2)nc1C` gave aSyn 5UTR act -134.5*.
`COc1ccc2ccccc2c1/C=N/Nc1cccc(C(=O)O)c1` gave aSyn 5UTR act -108.4*.
Cc1c(C(=O)Nc2ccc3c(c2)CCC3)cccc1[N+](=O)[O-] was read as aSyn 5UTR act -204.0*.
`COc1ccc(Br)cc1CN(C)C(C)C(=O)Nc1cc([N+](=O)[O-])ccc1OC` (stereo not drawn) gave aSyn 5UTR act 51.4.
CCC(=O)NCCc1nc2cc(NC(=O)c3ccc(OC)cc3)ccc2n1C was read as aSyn 5UTR act -119.2*.
COc1ccc(N2C(=O)c3ccccc3NC2(C)C)cc1 was read as aSyn 5UTR act -69.3*.
For CC1CCc2cccc3c2N1c1cc(C#N)c(C#N)cc1O3 (stereo not drawn) the results were aSyn 5UTR act 71.4.
Screening Cc1cnc(NC(=O)c2ccncc2)s1 returned aSyn 5UTR act -65.0*.
CC(=O)c1sc(NC(=O)c2ccco2)nc1-c1ccccc1 was read as aSyn 5UTR act -115.0*.
For C=CCNc1nc(C(=O)OCC(=O)c2ccc(OC)cc2OC)cs1 the results were aSyn 5UTR act -81.6*.
Screening Cc1ccc(-c2nc3ccccc3[nH]2)s1 returned aSyn 5UTR act -80.3*.
COc1cccc(OCc2cc(C(=O)NC(C)c3cnn(C)c3C)no2)c1 (stereo not drawn) was read as aSyn 5UTR act -77.4*.
